According to ChEMBL document CHEMBL1961873, “Compounds: GSK PKIS; Assays: Nanosyn kinase panel” (2012):

biological target: Insulin-like growth factor 1 receptor (Homo sapiens) (UniProt P08069); settings: at 0.1 µM
Sequence (P08069 31-736 limits assumed): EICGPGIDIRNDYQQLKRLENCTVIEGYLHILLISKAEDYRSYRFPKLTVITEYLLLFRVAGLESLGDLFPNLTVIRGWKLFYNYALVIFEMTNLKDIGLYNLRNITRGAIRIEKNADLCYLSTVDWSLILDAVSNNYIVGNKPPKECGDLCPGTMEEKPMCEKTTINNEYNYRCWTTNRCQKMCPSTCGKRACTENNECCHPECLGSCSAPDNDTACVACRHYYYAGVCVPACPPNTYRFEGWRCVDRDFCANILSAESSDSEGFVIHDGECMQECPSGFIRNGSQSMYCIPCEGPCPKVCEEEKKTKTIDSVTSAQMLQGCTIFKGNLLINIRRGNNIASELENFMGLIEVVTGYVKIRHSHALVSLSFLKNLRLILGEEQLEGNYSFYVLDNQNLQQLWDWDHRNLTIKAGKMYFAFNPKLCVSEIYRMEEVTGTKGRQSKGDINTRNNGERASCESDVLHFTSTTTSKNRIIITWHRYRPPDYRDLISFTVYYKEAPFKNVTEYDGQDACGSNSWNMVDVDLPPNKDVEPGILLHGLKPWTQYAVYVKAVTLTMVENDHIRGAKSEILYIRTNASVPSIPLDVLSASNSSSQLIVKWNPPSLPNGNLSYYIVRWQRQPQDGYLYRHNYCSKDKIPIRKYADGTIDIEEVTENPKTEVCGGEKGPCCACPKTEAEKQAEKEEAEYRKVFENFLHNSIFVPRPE
Sequence (P08069 741-1367 limits assumed): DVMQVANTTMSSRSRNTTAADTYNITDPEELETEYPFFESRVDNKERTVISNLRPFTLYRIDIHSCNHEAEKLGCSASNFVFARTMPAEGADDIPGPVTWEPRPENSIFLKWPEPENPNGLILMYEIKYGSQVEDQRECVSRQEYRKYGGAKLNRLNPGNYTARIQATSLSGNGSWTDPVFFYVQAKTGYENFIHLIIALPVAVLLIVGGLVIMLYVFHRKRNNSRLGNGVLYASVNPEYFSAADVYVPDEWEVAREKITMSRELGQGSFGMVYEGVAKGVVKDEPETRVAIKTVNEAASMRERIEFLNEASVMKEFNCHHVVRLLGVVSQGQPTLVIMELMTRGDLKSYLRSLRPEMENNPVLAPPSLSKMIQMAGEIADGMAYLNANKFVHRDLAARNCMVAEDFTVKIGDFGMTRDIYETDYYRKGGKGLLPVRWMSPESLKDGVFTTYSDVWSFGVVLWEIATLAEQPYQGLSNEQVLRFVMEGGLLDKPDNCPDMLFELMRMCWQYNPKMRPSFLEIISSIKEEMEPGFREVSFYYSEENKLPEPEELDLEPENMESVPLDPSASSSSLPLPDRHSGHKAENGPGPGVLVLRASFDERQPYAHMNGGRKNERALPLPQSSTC

| Structure (SMILES) | inhibition [%] |
| --- | --- |
| N#Cc1c(NC(=O)c2cccc3ccccc23)sc2c1CCCC2 | 1.59 |
| CCn1c(-c2nonc2N)nc2cncc(C(=O)N3CCNCC3)c21 | 8.86 |
| NS(=O)(=O)c1cccc(-c2ccc3c(NC(=O)C4CC4)n[nH]c3c2)c1 | -0.13 |
| CC1=C(C(=O)Nc2ccc3[nH]ncc3c2)C(c2ccc3ccccc3c2)CC(=O)N1 (stereo unspecified) | 4 |
| Cc1nnc(-c2ccc(C)c(-c3ccc(C(=O)Nc4cccc(C#N)c4)cc3)c2)o1 | 1.24 |
| Cc1nn(C)c2cc(N(C)c3ccnc(Nc4cccc(S(N)(=O)=O)c4)n3)ccc12 | 1.89 |
| NC(=O)c1cccc(Nc2nccc(Nc3cccc4[nH]ncc34)n2)c1 | -0.89 |
| COc1cc2ncn(-c3cc(OCc4ccccc4Cl)c(C(N)=O)s3)c2cc1OC | 2.22 |
| Cc1cccc(-c2n[nH]cc2-c2ccc3ncccc3n2)n1 | 1.27 |
| CCn1c(-c2nonc2N)nc2ccncc21 | -0.2 |
| NCc1ccc(-c2nc(-c3ccc(Cl)c(O)c3)c(-c3ccncc3)[nH]2)cc1 | -0.62 |
| CCN1CCC(CC(=O)Nc2n[nH]c3nc(-c4cccs4)c(Br)cc23)CC1 | -1.09 |
| Nc1nc(-c2ccc3c(c2)C(=Cc2cc(Br)c(O)c(Br)c2)C(=O)N3)cs1 | -1.89 |
| COc1ccc(-c2nn3ncccc3c2-c2ccnc(Nc3ccc(Cl)c(C(F)(F)F)c3)n2)cc1 | 0.1 |
| COc1ccc(COc2ccc(Cc3cnc(N)nc3N)cc2OC)cc1 | -2.27 |
| [O-][S+]1CCN(Cc2ccc(-c3ccc4ncnc(Nc5ccc(OCc6ccccc6)c(F)c5)c4c3)o2)CC1 | 4.94 |

| Structure (SMILES) | inhibition [%] |
| --- | --- |
| CC(C)=Cc1cccc2c1/C(=N/Nc1ccc(S(N)(=O)=O)cc1)C(=O)N2 | 2.45 |
| Nc1ncnc2occ(-c3ccc(NC(=O)Nc4cc(C(F)(F)F)cc(C(F)(F)F)c4)cc3)c12 | 1.24 |
| COc1cc(C)c(NC(=O)CN(C)C)cc1Nc1nc(Nc2cccc(F)c2C(N)=O)c2cc[nH]c2n1 | 93.6 |
| COC(=O)Nc1nc2cc(Oc3ccc(NC(=O)Nc4cccc(C(=O)O)c4)cc3)ccc2[nH]1 | -3.37 |
| CS(=O)(=O)Nc1ccc(N/C=C2\C(=O)Nc3ccccc32)cc1 | -1.54 |
| CC(=O)Nc1cccc(C#Cc2cncnc2Nc2ccc(OCc3cccc(F)c3)c(Cl)c2)n1 | -4.35 |
| CN(C)c1cc2c(Nc3ccc4nc(Cc5ccccc5)[nH]c4c3)ncnc2cn1 | 6.59 |
| COc1ccc(-c2ccncc2)cc1C(N)=O | 3.69 |
| O=C(Nc1n[nH]c2nc(-c3ccco3)c(Br)cc12)C1CC1 | 2.77 |
| CS(=O)(=O)CCNCc1ccc(-c2ccc3ncnc(Nc4ccc(OCc5cccc(F)c5)c(C(F)(F)F)c4)c3c2)o1 | 0.07 |
| CCn1c(-c2nonc2N)nc2c(C#CC(C)(C)O)nc(CN3CCCC3)cc21 | -0.3 |
| CCn1c(-c2nonc2N)nc2c(N3CCCC3)nccc21 | 0.23 |
| CCc1cccc(NC(=O)Nc2ccc(Oc3ccc4nc(NC(=O)OC)[nH]c4c3)cc2)c1 | 5.04 |
| O=C1Nc2ccc(C(=O)c3ccco3)cc2C1=Cc1cc(Cl)c(O)c(Cl)c1 | 4.15 |
| CS(=O)(=O)CCNCc1nc(-c2ccc3ncnc(Nc4ccc(F)c(Cl)c4)c3c2)cs1 | 3.27 |
| Fc1cccc(COc2ccc(Nc3ncnc4cc(-c5ccc[nH]5)sc34)cc2Cl)c1 | -6.59 |

biological target: Insulin-like growth factor 1 receptor (Homo sapiens) (UniProt P08069); settings: at 1 µM

| Structure (SMILES) | inhibition [%] |
| --- | --- |
| N#Cc1c(NC(=O)c2cccc3ccccc23)sc2c1CCCC2 | 2.51 |
| CCn1c(-c2nonc2N)nc2cncc(C(=O)N3CCNCC3)c21 | 9.25 |
| NS(=O)(=O)c1cccc(-c2ccc3c(NC(=O)C4CC4)n[nH]c3c2)c1 | 3.51 |
| CC1=C(C(=O)Nc2ccc3[nH]ncc3c2)C(c2ccc3ccccc3c2)CC(=O)N1 (stereo unspecified) | 6.6 |
| Cc1nnc(-c2ccc(C)c(-c3ccc(C(=O)Nc4cccc(C#N)c4)cc3)c2)o1 | 0.79 |
| Cc1nn(C)c2cc(N(C)c3ccnc(Nc4cccc(S(N)(=O)=O)c4)n3)ccc12 | 7.04 |
| CS(=O)(=O)CCN(CC#N)Cc1ccc(-c2ccc3ncnc(Nc4ccc(OCc5cccc(F)c5)c(Cl)c4)c3c2)o1 | -4.22 |
| NC(=O)c1cccc(Nc2nccc(Nc3cccc4[nH]ncc34)n2)c1 | 15.5 |
| COc1cc2ncn(-c3cc(OCc4ccccc4Cl)c(C(N)=O)s3)c2cc1OC | 2.52 |
| Cc1cccc(-c2n[nH]cc2-c2ccc3ncccc3n2)n1 | -0.01 |
| CCn1c(-c2nonc2N)nc2ccncc21 | 1.25 |
| COc1cc2ncn(-c3cc(OCc4ccccc4C(F)(F)F)c(C(N)=O)s3)c2cc1OC | -2.72 |
| NCc1ccc(-c2nc(-c3ccc(Cl)c(O)c3)c(-c3ccncc3)[nH]2)cc1 | -0.25 |
| CCN1CCC(CC(=O)Nc2n[nH]c3nc(-c4cccs4)c(Br)cc23)CC1 | 1.31 |
| Nc1nc(-c2ccc3c(c2)C(=Cc2cc(Br)c(O)c(Br)c2)C(=O)N3)cs1 | 0.82 |
| COc1ccc(-c2nn3ncccc3c2-c2ccnc(Nc3ccc(Cl)c(C(F)(F)F)c3)n2)cc1 | -0.08 |
| COc1ccc(COc2ccc(Cc3cnc(N)nc3N)cc2OC)cc1 | -0.91 |

| Structure (SMILES) | inhibition [%] |
| --- | --- |
| [O-][S+]1CCN(Cc2ccc(-c3ccc4ncnc(Nc5ccc(OCc6ccccc6)c(F)c5)c4c3)o2)CC1 | 2.99 |
| CC(C)=Cc1cccc2c1/C(=N/Nc1ccc(S(N)(=O)=O)cc1)C(=O)N2 | 8.58 |
| Nc1ncnc2occ(-c3ccc(NC(=O)Nc4cc(C(F)(F)F)cc(C(F)(F)F)c4)cc3)c12 | 7.12 |
| COc1cc(C)c(NC(=O)CN(C)C)cc1Nc1nc(Nc2cccc(F)c2C(N)=O)c2cc[nH]c2n1 | 95.5 |
| COC(=O)Nc1nc2cc(Oc3ccc(NC(=O)Nc4cccc(C(=O)O)c4)cc3)ccc2[nH]1 | -7.4 |
| CS(=O)(=O)Nc1ccc(N/C=C2\C(=O)Nc3ccccc32)cc1 | 5.77 |
| CC(=O)Nc1cccc(C#Cc2cncnc2Nc2ccc(OCc3cccc(F)c3)c(Cl)c2)n1 | -3.59 |
| CN(C)c1cc2c(Nc3ccc4nc(Cc5ccccc5)[nH]c4c3)ncnc2cn1 | 11.5 |
| COc1ccc(-c2ccncc2)cc1C(N)=O | 4.13 |
| O=C(Nc1n[nH]c2nc(-c3ccco3)c(Br)cc12)C1CC1 | 3.89 |
| CS(=O)(=O)CCNCc1ccc(-c2ccc3ncnc(Nc4ccc(OCc5cccc(F)c5)c(C(F)(F)F)c4)c3c2)o1 | 1.69 |
| CCn1c(-c2nonc2N)nc2c(C#CC(C)(C)O)nc(CN3CCCC3)cc21 | -1.42 |
| CCn1c(-c2nonc2N)nc2c(N3CCCC3)nccc21 | 2.72 |
| CCc1cccc(NC(=O)Nc2ccc(Oc3ccc4nc(NC(=O)OC)[nH]c4c3)cc2)c1 | 2.45 |
| O=C1Nc2ccc(C(=O)c3ccco3)cc2C1=Cc1cc(Cl)c(O)c(Cl)c1 | 4.7 |
| CS(=O)(=O)CCNCc1nc(-c2ccc3ncnc(Nc4ccc(F)c(Cl)c4)c3c2)cs1 | 3.4 |
| Fc1cccc(COc2ccc(Nc3ncnc4cc(-c5ccc[nH]5)sc34)cc2Cl)c1 | -4.84 |
